Compounds without any hit were thinned out: in the full panel of roughly 79,000, 15% have a hit. Unmarked numbers belong to inactive results. No stated cut-off is given here; in the data, active means growth inhibition above about 70%; inactive means the rest.

One experiment in a line: NCI Yeast Anticancer Drug Screen. Data for the rad50 strain (AID 155).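 Further: 0% = growth of vehicle-only cultures of the same strain.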 To be noted: S. cerevisiae rad50 strain growth inhibition; at 50.0 µM; stronger effect = higher value. In short, it runs like this: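 Readout: growth inhibition relative to vehicle-treated cultures. Compound exposure was carried out in a genetically defined yeast strain deficient in DNA damage repair.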
With `OCC(CN1CCCCC1)(CN1CCCCC1)CN1CCCCC1`, the growth inhibition was -47.8%.
On to `Cc1ccccc1NCC#N`, for which the growth inhibition was -23.9%.
On to `O=C1c2ccccc2C(=O)N1CCc1ccccn1`, for which the growth inhibition is 5.5%.
On to `O=C(N/N=C/c1ccc(Cl)cc1)c1cc(-c2ccccc2)nc2ccccc12`, for which the growth inhibition is 5.95%.
The same measure, in the same setting: in the case of `CCN(c1ccc(Br)cc1)c1ccc(Br)cc1` it was -14.2%; in that of `COc1ccc(C(=O)c2ccccc2C(=O)c2ccc(OC)cc2)cc1`, -22.1%.
Same read-out and setting: to `COc1ccc(NC(=O)c2cccc([N+](=O)[O-])c2)cc1` belongs 8.1%; to `OCC(O)C(O)C(O)C(O)CN=Cc1ccccc1O` (stereo not given), -19.8%; to `CC1CC(C)SC(C)S1` (stereo not given), -30.6%.
Consider `CC(=O)Oc1ccc2cc(Br)ccc2c1N(C(C)=O)C(C)=O`, for which the growth inhibition is 13.1%.
Regarding `C/C(=N\NC(=O)c1cccnc1)c1cccc(/C(C)=N/NC(=O)c2cccnc2)n1.CC(=O)[O-].CC(=O)[O-].[Zn+2]`, the growth inhibition is -5.45%.
As for `Cc1ccc2nc(N)nc(N)c2c1`, the growth inhibition was -12.9%.
Take `CC(=O)Nc1ccc(S(=O)(=O)CO)cc1`: the growth inhibition is 19.4%.
Take `COc1ccc(C(=O)c2ccccc2)c(OC(=O)Nc2ccc(Cl)cc2)c1`: the growth inhibition was 14.8%.
Consider `CC1(n2nc(-c3ccccc3)n(-c3ccccc3)c2=O)CSC1`, for which the growth inhibition was -8.4%.
`O=C(O)c1ccc(Nc2nc3ccccc3nc2C(=O)O)cc1`: the growth inhibition was -19.2%.
For the compound `CCOC(=O)C(C(=O)OCC)(C(=O)C(F)(F)C(F)(F)C(F)(F)C(F)(F)C(=O)C(C(=O)OCC)(C(=O)OCC)c1ccccc1)c1ccccc1`, the growth inhibition is 3.75%.
The same measure, in the same setting: in the case of `COC1/C=C\C=C(/C)C(=O)Nc2cc3nc4cccc(Br)c4oc-3c(c2=O)CC(C)CC(OC)C(O)C(C)/C=C(\C)C1OC(N)=O` (stereo not given) it was 33.1%; in that of `O=C1CC(NC(=O)c2ccccc2)C(=O)O1` (stereo not given), -5.75%; in that of `Cc1ccc2c(N(C)C)cc(N(C)C)nc2c1C`, -0.15%.
As for `CC1(C)C2CCC(OC(=O)c3ccc([N+](=O)[O-])cc3)C1C2` (stereo not given), the growth inhibition was 7.25%.
Turning to `O=CSC(=Nc1ccc(Cl)cc1)NC(=O)COc1ccc(Cl)cc1`, the growth inhibition was 5.05%.
For the compound `CN(C)c1ccc(N=Nc2ccc(C(C)(C)C)cc2)cc1`, the growth inhibition was -11.3%.
In the case of `O=C(O)c1cccc(-n2cnc3c(=O)[nH]cnc32)c1`, the growth inhibition was -0.25%.
Same read-out and setting: to `N#CC1(C#N)C(c2ccccc2)C=CC12OCCCO2` (stereo not given) belongs 10.9%; to `CCCC1(C(OC)OC)NC(=O)N(Cc2ccccc2)C1=O` (stereo not given), 4.45%.
For the compound `Cc1cc2[nH]c(=O)c(=O)[nH]c2cc1C`, the growth inhibition is 0.35%.
Turning to `COc1ccc(I)cc1`, the growth inhibition is -1.85%.
With `c1ccc(CN2COc3ccc4c5c(ccc4c3C2)OCN(Cc2ccccc2)C5)cc1`, the growth inhibition is -13.1%.
The same measure, in the same setting: in the case of `CCCCCC#CC(=O)OC` it was -14.8%.
`Nc1nc([O-])c([I+]c2ccccc2)c(=O)[nH]1`: the growth inhibition was -17.5%.
With `Cc1[nH]c(-c2ccccc2)c2nc(N(C)C)oc(=O)c12`, the growth inhibition is -11.4%.
The same measure, in the same setting: to `CN1CCCC1c1cccnc1.O=C(O)c1ccccc1O.O=C([O-])c1ccccc1[OH2+].O=C([O-])c1ccccc1[OH2+].O=C([O-])c1ccccc1[OH2+].[Mn+2]` (stereo not given) belongs 1.55%; to `Cc1cc2c(c(C(=O)NCCC(=O)N[C@@H](C)C(=O)OCc3ccccc3)c1)Oc1c(cc(C)cc1C(=O)NCCC(=O)N[C@@H](C)C(=O)OCc1ccccc1)S2`, 24%; to `C=CC(C)(C)/C=C/C=O`, -18.8%.
Still for that read-out and setting: to `CCCCSc1nc2c(=O)n(C)c(=O)n(C)c2n1C` belongs 2.1%; to `O=C(O)c1cccc(/C=N/O)c1O`, -16.9%.
On the same count and under the same terms, in the case of `N#CC1=C(c2ccccc2)C(=C2Nc3ccccc3N2)C2S/C(=C\c3ccccc3)C(=O)N2C1=N` (stereo not given) it was 21.2%.
`CCc1ccc(/C(C#N)=C/c2ccc(N(C)CCC#N)cc2)cc1`: the growth inhibition is 10.8%.
Still for that read-out and setting: in the case of `Nc1ccc2c(c1)C1C(C3C2C2(Cl)C(Cl)=C(Cl)C3(Cl)C2(Cl)Cl)C2(Cl)C(Cl)=C(Cl)C1(Cl)C2(Cl)Cl` (stereo not given) it was 33.6%.

A further experiment in a line: NCI Yeast Anticancer Drug Screen. Data for the mec2-1 strain (AID 157). To be noted: S. cerevisiae mec2-1 strain, at 50.0 µM, stronger effect = higher value. The method, boiled down: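 Each compound was tested on mec2-1 yeast, a strain altered in DNA damage repair or cell cycle control. Growth inhibition is reported relative to vehicle.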
Take `OCC(CN1CCCCC1)(CN1CCCCC1)CN1CCCCC1`: the growth inhibition was -68.7%.
As for `Cc1ccccc1NCC#N`, the growth inhibition is -26%.
Regarding `O=C1c2ccccc2C(=O)N1CCc1ccccn1`, the growth inhibition was -6%.
On the same count and under the same terms, to `O=C(N/N=C/c1ccc(Cl)cc1)c1cc(-c2ccccc2)nc2ccccc12` belongs 22.3%.
Consider `CCN(c1ccc(Br)cc1)c1ccc(Br)cc1`, for which the growth inhibition is -20.1%.
For `COc1ccc(C(=O)c2ccccc2C(=O)c2ccc(OC)cc2)cc1`, the growth inhibition was 16.1%.
As for `COc1ccc(NC(=O)c2cccc([N+](=O)[O-])c2)cc1`, the growth inhibition is 23.1%.
Take `OCC(O)C(O)C(O)C(O)CN=Cc1ccccc1O` (stereo not given): the growth inhibition was 7.9%.
On the same count and under the same terms, in the case of `CC1CC(C)SC(C)S1` (stereo not given) it was -7.95%; in that of `CC(=O)Oc1ccc2cc(Br)ccc2c1N(C(C)=O)C(C)=O`, -7.35%; in that of `C/C(=N\NC(=O)c1cccnc1)c1cccc(/C(C)=N/NC(=O)c2cccnc2)n1.CC(=O)[O-].CC(=O)[O-].[Zn+2]`, 5.15%.
The same measure, in the same setting: to `Cc1ccc2nc(N)nc(N)c2c1` belongs 7.15%.
For the compound `CC(=O)Nc1ccc(S(=O)(=O)CO)cc1`, the growth inhibition is 16.9%.
On to `COc1ccc(C(=O)c2ccccc2)c(OC(=O)Nc2ccc(Cl)cc2)c1`, for which the growth inhibition is -3.4%.
`CC1(n2nc(-c3ccccc3)n(-c3ccccc3)c2=O)CSC1`: the growth inhibition is -22.9%.
Still for that read-out and setting: to `O=C(O)c1ccc(Nc2nc3ccccc3nc2C(=O)O)cc1` belongs -26.8%; to `CCOC(=O)C(C(=O)OCC)(C(=O)C(F)(F)C(F)(F)C(F)(F)C(F)(F)C(=O)C(C(=O)OCC)(C(=O)OCC)c1ccccc1)c1ccccc1`, 0%.
In the case of `COC1/C=C\C=C(/C)C(=O)Nc2cc3nc4cccc(Br)c4oc-3c(c2=O)CC(C)CC(OC)C(O)C(C)/C=C(\C)C1OC(N)=O` (stereo not given), the growth inhibition is 21.8%.
Same read-out and setting: to `O=C1CC(NC(=O)c2ccccc2)C(=O)O1` (stereo not given) belongs 3.4%.
Still for that read-out and setting: in the case of `Cc1ccc2c(N(C)C)cc(N(C)C)nc2c1C` it was 4.4%.
As to `CC1(C)C2CCC(OC(=O)c3ccc([N+](=O)[O-])cc3)C1C2` (stereo not given), the growth inhibition is -5.15%.
As for `O=CSC(=Nc1ccc(Cl)cc1)NC(=O)COc1ccc(Cl)cc1`, the growth inhibition is -21.4%.
For the compound `CN(C)c1ccc(N=Nc2ccc(C(C)(C)C)cc2)cc1`, the growth inhibition was 3.3%.
On the same count and under the same terms, in the case of `O=C(O)c1cccc(-n2cnc3c(=O)[nH]cnc32)c1` it was -3.85%.
Take `N#CC1(C#N)C(c2ccccc2)C=CC12OCCCO2` (stereo not given): the growth inhibition was 6.75%.
Turning to `CCCC1(C(OC)OC)NC(=O)N(Cc2ccccc2)C1=O` (stereo not given), the growth inhibition was -5.15%.
Same read-out and setting: in the case of `Cc1cc2[nH]c(=O)c(=O)[nH]c2cc1C` it was 4.05%.
Same read-out and setting: in the case of `COc1ccc(I)cc1` it was -15.8%; in that of `c1ccc(CN2COc3ccc4c5c(ccc4c3C2)OCN(Cc2ccccc2)C5)cc1`, -5.45%.
Take `CCCCCC#CC(=O)OC`: the growth inhibition is 1.45%.
For the compound `Nc1nc([O-])c([I+]c2ccccc2)c(=O)[nH]1`, the growth inhibition is -11.8%.
As for `Cc1[nH]c(-c2ccccc2)c2nc(N(C)C)oc(=O)c12`, the growth inhibition was 29.3%.
On the same count and under the same terms, to `CN1CCCC1c1cccnc1.O=C(O)c1ccccc1O.O=C([O-])c1ccccc1[OH2+].O=C([O-])c1ccccc1[OH2+].O=C([O-])c1ccccc1[OH2+].[Mn+2]` (stereo not given) belongs -14.2%; to `Cc1cc2c(c(C(=O)NCCC(=O)N[C@@H](C)C(=O)OCc3ccccc3)c1)Oc1c(cc(C)cc1C(=O)NCCC(=O)N[C@@H](C)C(=O)OCc1ccccc1)S2`, 10.8%.
For `C=CC(C)(C)/C=C/C=O`, the growth inhibition was -15.1%.
On the same count and under the same terms, in the case of `CCCCSc1nc2c(=O)n(C)c(=O)n(C)c2n1C` it was 1.15%.
As to `O=C(O)c1cccc(/C=N/O)c1O`, the growth inhibition is -3.25%.
For `N#CC1=C(c2ccccc2)C(=C2Nc3ccccc3N2)C2S/C(=C\c3ccccc3)C(=O)N2C1=N` (stereo not given), the growth inhibition was -12.3%.
Same read-out and setting: to `CCc1ccc(/C(C#N)=C/c2ccc(N(C)CCC#N)cc2)cc1` belongs 2.8%; to `Nc1ccc2c(c1)C1C(C3C2C2(Cl)C(Cl)=C(Cl)C3(Cl)C2(Cl)Cl)C2(Cl)C(Cl)=C(Cl)C1(Cl)C2(Cl)Cl` (stereo not given), 24.9%.

The record behind these values is PubChem BioAssay (NCI).
